Growth data for nine molecules are collected here from PubChem BioAssay (NCI).

Among the test systems are NCI-H23 lung; NCI-H226 lung; NCI-H322M lung; HOP-62 NSCLC; NCI-H460 lung; HOP-92 NSCLC; NCI-H522 lung; A549/ATCC NSCLC; 786-0 renal; DU-145 prostate; K-562 leukemia; MALME-3M melanoma; MDA-MB-231 breast; RXF 393 renal; SF-268 CNS; SF-295 CNS; SF-539 CNS; UACC-257 melanoma; M14 melanoma; COLO 205 colon.
Holding throughout (assay): NCI-60 one-dose screen, 48 h (100 = growth as untreated, 0 = no growth, -100 = all killed)
What all share (conditions): 10 µM unless noted

Compounds without any hit were thinned out: in the full panel of roughly 83,000, 20% have a hit.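 48-hour exposure, single concentration, 96-well plates; percent growth endpoint where 0 means no net growth. Active: below 10.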 A number with no mark means an inactive call. Activity calls are given as the source filed them.

Turning to `CC1(C)CC[C@]2(C(=O)NCC#CCN3CCOCC3)CC[C@]3(C)C(=CC[C@@H]4[C@@]5(C)Cc6c([nH]c7ccccc67)C(C)(C)[C@@H]5CC[C@]43C)[C@@H]2C1`, the growth in the assay with NCI-H23 lung was 95.9%; in the assay with NCI-H226 lung, 95.1%; in the assay on NCI-H322M lung, 96.1%; with HOP-62 NSCLC, 98.1%; in the assay on NCI-H460 lung, 90.1%; with HOP-92 NSCLC it was 79.8%. The growth in the assay with NCI-H522 lung is 85.2%; with A549/ATCC NSCLC, 72%; in the assay with 786-0 renal it was 92.7%; with DU-145 prostate, 103%; in the assay on K-562 leukemia it was 65.3%; with MALME-3M melanoma, 95%. Besides, the growth with MDA-MB-231 breast is 91.4%; in the assay on RXF 393 renal, 98.6%; in the assay with SF-268 CNS, 87.7%; in the assay with SF-295 CNS it was 79.7%; in the assay on SF-539 CNS, 107%; in the assay with UACC-257 melanoma, 47.5%. Besides, in the assay with M14 melanoma, the growth was 80.7%.
Regarding `FC(F)(F)c1cccc(Oc2ccc(Nc3ncnc4ccc(OCCCN5CCOCC5)cc34)cc2Cl)c1`, the growth in the assay on NCI-H23 lung is 76.1%; in the assay with NCI-H226 lung, 84.7%; with NCI-H322M lung it was 37.5%; in the assay on HOP-62 NSCLC, 62.3%; in the assay with NCI-H460 lung it was 14.2%; with HOP-92 NSCLC, 41.5%. Moreover, the growth in the assay with NCI-H522 lung is 35.1%; with A549/ATCC NSCLC, 49.4%; in the assay with 786-0 renal, 44.6%; with DU-145 prostate, 43%; with K-562 leukemia it was 1.77% (active); in the assay on MALME-3M melanoma it was -4.17% (active). Also, the growth was 22.4% in the assay with MDA-MB-231 breast; 55.6% in the assay on SF-268 CNS; 25.7% with SF-295 CNS; 60.8% in the assay with SF-539 CNS; 40.1% with UACC-257 melanoma; -36% (active) with M14 melanoma.
For `Nc1nc(SN=Nc2ccc(S(N)(=O)=O)cc2)c2[nH]cnc2n1`, the growth was 8.88% (active) in the assay on NCI-H23 lung; 37.3% with NCI-H226 lung; 56.4% in the assay with NCI-H322M lung; 19.8% in the assay with HOP-62 NSCLC; 4.68% (active) with NCI-H460 lung; -6.95% (active) with HOP-92 NSCLC. The growth in the assay on NCI-H522 lung is -9.91% (active); in the assay on A549/ATCC NSCLC, 24.1%; in the assay on 786-0 renal it was 15.7%; in the assay on DU-145 prostate, 15%; with MALME-3M melanoma it was 24.6%; with MDA-MB-231 breast, 16.9%. The growth in the assay on RXF 393 renal is -6.34% (active); in the assay on SF-268 CNS, 19.8%; in the assay with SF-295 CNS, 12.6%; in the assay on SF-539 CNS, 14.9%; in the assay with UACC-257 melanoma, 8.28% (active); with M14 melanoma it was 11.1%.
With `O=C(N/N=C/c1cccc(O)c1)c1ccccc1Nc1cccc(C(F)(F)F)c1`, the growth in the assay with NCI-H23 lung is 96.4%; in the assay with NCI-H226 lung, 76.7%; in the assay with NCI-H322M lung it was 77.9%; in the assay with HOP-62 NSCLC, 73%; with NCI-H460 lung, 102%; in the assay on HOP-92 NSCLC, 63%. Moreover, the growth with NCI-H522 lung is 90.3%; in the assay on A549/ATCC NSCLC it was 29.1%; in the assay with 786-0 renal it was 43.5%; with COLO 205 colon, 117%; with DU-145 prostate, 88.7%; with MALME-3M melanoma, 76.3%. In addition, the growth with MDA-MB-231 breast was 73.8%; in the assay with SF-268 CNS it was 69.5%; in the assay with SF-295 CNS it was 52.2%; in the assay with SF-539 CNS it was 103%; in the assay on UACC-257 melanoma, 64.9%; in the assay with M14 melanoma, 58.8%.
With `COc1cc2nnn3c4ncccc4c(N=O)c3c2cc1OC`, the growth in the assay with NCI-H23 lung was 112%; in the assay on NCI-H226 lung, 97%; in the assay on NCI-H322M lung it was 78.6%; with HOP-62 NSCLC, 106%; in the assay on NCI-H460 lung it was 84.9%; in the assay on HOP-92 NSCLC, -12% (active). For the same molecule, the growth was -34.3% (active) with NCI-H522 lung; 95.2% in the assay with A549/ATCC NSCLC; 48.2% with 786-0 renal; 102% in the assay on COLO 205 colon; 102% in the assay on DU-145 prostate; 91.2% with MALME-3M melanoma. Besides, the growth with MDA-MB-231 breast is 78.6%; with SF-268 CNS it was 30.3%; with SF-295 CNS, 111%; with SF-539 CNS, 98.6%; in the assay with UACC-257 melanoma, 76.1%; in the assay on M14 melanoma, 104%.
With `COc1ccc(C2=C(c3ccccc3)c3ccc(OC(C)=O)cc3OC2(C)C)cc1`, the growth in the assay on NCI-H23 lung was 79.8%; in the assay on NCI-H226 lung, 86.3%; in the assay with NCI-H322M lung, 102%; in the assay on HOP-62 NSCLC, 107%; in the assay with NCI-H460 lung it was 84.8%; in the assay with HOP-92 NSCLC it was 81.1%. The growth with NCI-H522 lung is 88.8%; with A549/ATCC NSCLC it was 87.7%; in the assay on 786-0 renal, 101%; in the assay with DU-145 prostate it was 105%; in the assay with MALME-3M melanoma, 107%; with MDA-MB-231 breast, 68.2%. In addition, the growth was 95.8% with RXF 393 renal; 102% in the assay on SF-268 CNS; 72.3% in the assay with SF-295 CNS; 102% in the assay with SF-539 CNS; 145% in the assay with UACC-257 melanoma; 110% with M14 melanoma.
For `CCc1c(Nc2ccc(C)cc2)nc(N)[nH]c1=O`, the growth with NCI-H23 lung was 103%; in the assay with NCI-H226 lung, 102%; in the assay with NCI-H322M lung, 103%; with HOP-62 NSCLC, 98.7%; in the assay with NCI-H460 lung, 108%; with HOP-92 NSCLC it was 93.7%. Further, the growth with NCI-H522 lung is 90.5%; in the assay on A549/ATCC NSCLC it was 99.5%; in the assay with 786-0 renal, 100%; in the assay on DU-145 prostate, 111%; with K-562 leukemia it was 94.7%; in the assay on MALME-3M melanoma, 98.6%. Further, the growth in the assay on MDA-MB-231 breast is 94.7%; in the assay on RXF 393 renal it was 109%; in the assay on SF-268 CNS, 102%; with SF-295 CNS it was 98.3%; in the assay with SF-539 CNS, 101%; in the assay with UACC-257 melanoma it was 102%. Further, in the assay on M14 melanoma, the growth is 100%.
As for `C=C(C)[C@@H]1CC[C@]2(C(=O)NCCCN(CCC#N)CCC#N)CC[C@]3(C)[C@H](CC[C@@H]4[C@@]5(C)CCC(=O)C(C)(C)[C@@H]5CC[C@]43C)[C@@H]12`, the growth in the assay with NCI-H23 lung is 109%; in the assay with NCI-H226 lung, 102%; in the assay with NCI-H322M lung, 104%; with HOP-62 NSCLC, 105%; with NCI-H460 lung, 104%; in the assay with HOP-92 NSCLC, 82.4%. Further, the growth with NCI-H522 lung was 93.5%; in the assay on A549/ATCC NSCLC, 91.2%; in the assay on 786-0 renal, 94.2%; in the assay on DU-145 prostate, 105%; with MALME-3M melanoma, 105%; with MDA-MB-231 breast, 103%. Also, the growth is 94.6% in the assay on SF-268 CNS; 99.8% in the assay with SF-295 CNS; 94.2% in the assay on SF-539 CNS; 91.4% in the assay with UACC-257 melanoma; 99% in the assay with M14 melanoma.
As to `COc1cc(CNC(=O)CCCCC[P+](c2ccccc2)(c2ccccc2)c2ccccc2)c(OC)c2c1OCO2`, the growth with NCI-H23 lung is 66.9%; with NCI-H226 lung, 88.3%; with NCI-H322M lung, 96.8%; in the assay with HOP-62 NSCLC it was 90.1%; with NCI-H460 lung, 78.6%; with HOP-92 NSCLC, 23.5%. The growth with NCI-H522 lung is 52.9%; in the assay on A549/ATCC NSCLC, 87.8%; with 786-0 renal, 96.3%; in the assay with DU-145 prostate it was 81.1%; in the assay with K-562 leukemia, 20.8%; in the assay with MALME-3M melanoma, 55.5%. The growth was 72.8% in the assay with MDA-MB-231 breast; 66.9% in the assay with SF-268 CNS; 87.2% in the assay with SF-295 CNS; 73.1% in the assay on SF-539 CNS; 21.2% in the assay on UACC-257 melanoma; 76.2% in the assay on M14 melanoma.
